target: GST-Hu-p50 (Homo sapiens, UniProt P19838 7-356); assay: protein-binding microarray (PBM); PBM: ~300 nM protein, 6 mM HEPES pH 7.8, 80 mM KCl, 0.5 mM EDTA, 0.5 mM EGTA, 6% glycerol, 35 ng/ul poly-dIdC, 1% milk, 1 h, room temperature; Ap Aiptasia and Nv Nematostella (sea anemones) / Co Capsaspora / Aq Amphimedon (sponge) / Dm Drosophila / Hu human; RHD is the Rel homology domain; high values mean tight binding; details: dsDNA, one strand shown
Sequence (P19838 7-356): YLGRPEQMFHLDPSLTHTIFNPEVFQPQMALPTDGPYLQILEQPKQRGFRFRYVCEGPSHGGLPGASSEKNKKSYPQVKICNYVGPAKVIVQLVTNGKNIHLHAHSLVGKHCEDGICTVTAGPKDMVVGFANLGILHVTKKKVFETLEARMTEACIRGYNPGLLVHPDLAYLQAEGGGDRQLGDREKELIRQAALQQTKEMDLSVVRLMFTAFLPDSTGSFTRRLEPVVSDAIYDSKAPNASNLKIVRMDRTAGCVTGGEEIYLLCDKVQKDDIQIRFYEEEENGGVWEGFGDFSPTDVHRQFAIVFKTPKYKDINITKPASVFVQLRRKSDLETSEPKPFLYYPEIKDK

Q: How did the binding signal turn out when “CCGATTAACATCAAAAGTCCCCGTGATGTTAATCGGGTCTTGATTCGCTTGACGCTGCTG” was run?
A: The binding signal was 6.58 z-score.

Q: With “CCGATTAACATCACACTACCCCCTGATGTTAATCGGGTCTTGATTCGCTTGACGCTGCTG” as the sequence, how does the binding signal read?
A: Its binding signal is 3.3 z-score.

Q: For “CCGATTAACATCAAAGTCTCCCCTGATGTTAATCGGGTCTTGATTCGCTTGACGCTGCTG”, which binding signal is on record?
A: Its binding signal is 3.28 z-score.

Q: Which binding signal does the source give for “CCGATTAACATCACCAACCCCCCTGATGTTAATCGGGTCTTGATTCGCTTGACGCTGCTG” here?
A: Its binding signal is 4.51 z-score.

Q: For “CCGATTAACATCAGCTAATTCCCTGATGTTAATCGGGTCTTGATTCGCTTGACGCTGCTG”, which binding signal is on record?
A: The binding signal was 2.27 z-score.

Q: Which binding signal does the source give for “CCGATTAACATCAGACTTTTCCCTGATGTTAATCGGGTCTTGATTCGCTTGACGCTGCTG” here?
A: The binding signal was 3.13 z-score.

Q: For “CCGATTAACATCAAAAATCCCAATGATGTTAATCGGGTCTTGATTCGCTTGACGCTGCTG”, which binding signal is on record?
A: The binding signal was 3.32 z-score.

Q: “CCGATTAACATCAAATTCCCCCTTGATGTTAATCGGGTCTTGATTCGCTTGACGCTGCTG” was tested. Which binding signal did it give?
A: The binding signal was 8.06 z-score.

Q: For “CCGATTAACATCAAAAAATACCCTGATGTTAATCGGGTCTTGATTCGCTTGACGCTGCTG”, which binding signal is on record?
A: The binding signal was 6.73 z-score.

Q: For “CCGATTAACATCAAAATACCCCCTGATGTTAATCGGGTCTTGATTCGCTTGACGCTGCTG”, which binding signal is on record?
A: The binding signal was 6.58 z-score.

Q: “CCGATTAACATCAGGACCTCCCCTGATGTTAATCGGGTCTTGATTCGCTTGACGCTGCTG” was tested. Which binding signal did it give?
A: Its binding signal is 3.65 z-score.

Q: “CCGATTAACATCAGGGGATTCACTGATGTTAATCGGGTCTTGATTCGCTTGACGCTGCTG” was tested. Which binding signal did it give?
A: Its binding signal is 6.59 z-score.

Q: Which binding signal does the source give for “CCGATTAACATCAGGGAATGCCCTGATGTTAATCGGGTCTTGATTCGCTTGACGCTGCTG” here?
A: The binding signal was 3.67 z-score.

Q: “CCGATTAACATCAGAAGATCCCCTGATGTTAATCGGGTCTTGATTCGCTTGACGCTGCTG” was tested. Which binding signal did it give?
A: Its binding signal is 5.61 z-score.

Q: With “CCGATTAACATCAGAATTCCCCCTGATGTTAATCGGGTCTTGATTCGCTTGACGCTGCTG” as the sequence, how does the binding signal read?
A: The binding signal was 8.34 z-score.

Q: Which binding signal does the source give for “CCGATTAACATCAAAAGATCCCCTGATGTTAATCGGGTCTTGATTCGCTTGACGCTGCTG” here?
A: The binding signal was 6.41 z-score.

Q: Which binding signal does the source give for “CCGATTAACATCACGGAACCCCCTGATGTTAATCGGGTCTTGATTCGCTTGACGCTGCTG” here?
A: Its binding signal is 5.79 z-score.

Q: Which binding signal does the source give for “CCGATTAACATCAGGGGGATAAATGATGTTAATCGGGTCTTGATTCGCTTGACGCTGCTG” here?
A: The binding signal was 4.82 z-score.

Q: “CCGATTAACATCAATCTTTCCCCTGATGTTAATCGGGTCTTGATTCGCTTGACGCTGCTG” was tested. Which binding signal did it give?
A: Its binding signal is 5.41 z-score.

Q: How did the binding signal turn out when “CCGATTAACATCAAAAGTCCCCTTGATGTTAATCGGGTCTTGATTCGCTTGACGCTGCTG” was run?
A: The binding signal was 7.27 z-score.

Q: How did the binding signal turn out when “CCGATTAACATCAAGTCCCCCCATGATGTTAATCGGGTCTTGATTCGCTTGACGCTGCTG” was run?
A: Its binding signal is 3.78 z-score.

Q: For “CCGATTAACATCAATCACCCCCCTGATGTTAATCGGGTCTTGATTCGCTTGACGCTGCTG”, which binding signal is on record?
A: The binding signal was 4.4 z-score.

Q: For “CCGATTAACATCAAAGCATCCCCTGATGTTAATCGGGTCTTGATTCGCTTGACGCTGCTG”, which binding signal is on record?
A: The binding signal was 4.58 z-score.

Q: For “CCGATTAACATCAAGGGGGTACTTGATGTTAATCGGGTCTTGATTCGCTTGACGCTGCTG”, which binding signal is on record?
A: The binding signal was 4.47 z-score.

Q: With “CCGATTAACATCAGGGGAATCCATGATGTTAATCGGGTCTTGATTCGCTTGACGCTGCTG” as the sequence, how does the binding signal read?
A: Its binding signal is 6.48 z-score.

Q: “CCGATTAACATCAAGAATCCCCTTGATGTTAATCGGGTCTTGATTCGCTTGACGCTGCTG” was tested. Which binding signal did it give?
A: Its binding signal is 7.63 z-score.

Q: With “CCGATTAACATCAAATATTCCCCTGATGTTAATCGGGTCTTGATTCGCTTGACGCTGCTG” as the sequence, how does the binding signal read?
A: Its binding signal is 6.65 z-score.

Q: For “CCGATTAACATCAGGGAAAGCACTGATGTTAATCGGGTCTTGATTCGCTTGACGCTGCTG”, which binding signal is on record?
A: The binding signal was 3.98 z-score.

Q: For “CCGATTAACATCACACATTCCCCTGATGTTAATCGGGTCTTGATTCGCTTGACGCTGCTG”, which binding signal is on record?
A: Its binding signal is 5.28 z-score.

Q: “CCGATTAACATCACATATTCCCCTGATGTTAATCGGGTCTTGATTCGCTTGACGCTGCTG” was tested. Which binding signal did it give?
A: The binding signal was 5.69 z-score.

Q: How did the binding signal turn out when “CCGATTAACATCAAGGATTCCCCTGATGTTAATCGGGTCTTGATTCGCTTGACGCTGCTG” was run?
A: Its binding signal is 6.89 z-score.

Q: For “CCGATTAACATCAAAAAGACCCCTGATGTTAATCGGGTCTTGATTCGCTTGACGCTGCTG”, which binding signal is on record?
A: The binding signal was 4.67 z-score.

Q: Which binding signal does the source give for “CCGATTAACATCAATTCCCCCCATGATGTTAATCGGGTCTTGATTCGCTTGACGCTGCTG” here?
A: The binding signal was 6.18 z-score.

Q: Which binding signal does the source give for “CCGATTAACATCAGGGGAGTACCTGATGTTAATCGGGTCTTGATTCGCTTGACGCTGCTG” here?
A: The binding signal was 4.93 z-score.

Q: For “CCGATTAACATCAGGGGGAAACCTGATGTTAATCGGGTCTTGATTCGCTTGACGCTGCTG”, which binding signal is on record?
A: Its binding signal is 7.23 z-score.

Q: With “CCGATTAACATCAGGACAGCCCCTGATGTTAATCGGGTCTTGATTCGCTTGACGCTGCTG” as the sequence, how does the binding signal read?
A: Its binding signal is 4.14 z-score.

Q: Which binding signal does the source give for “CCGATTAACATCACAAGTTTCCCTGATGTTAATCGGGTCTTGATTCGCTTGACGCTGCTG” here?
A: Its binding signal is 4.17 z-score.

— PMC5700166
